Data taken from the supplement of paper PMC6555819.

Tests used:
Assay in all cases: PBM binding z-score (relative to random genomic background probes); higher = stronger binding; sequences stand for … in GC…GCGATTGACAGCGTAGAATGAAGG
[1] = test system: FXR:RXRa (NR concentration 270 nM, RXRa partner concentration 90 nM)
Summary of the method: (§1)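 Scanned fluorescence from custom Agilent 4×180K protein-binding microarrays was regression-normalized. Binding z-scores use random background probes as reference. Ligand-free nuclear receptor dimers were incubated on the arrays for 1 h and detected with antibodies against each partner (one per run).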

[2] = test system: LXRa:RXRa (NR concentration 270 nM, RXRa partner concentration 90 nM)
Summary of the method: as §1

[3] = test system: LXRa homodimer (NR concentration 270 nM)
Summary of the method: as §1

[4] = test system: LXRb:RXRa (NR concentration 270 nM, RXRa partner concentration 90 nM)
Summary of the method: as §1

[5] = test system: LXRb homodimer (NR concentration 270 nM)
Summary of the method: as §1

[6] = test system: PPARa:RXRa (NR concentration 270 nM, RXRa partner concentration 90 nM)
Summary of the method: as §1

[7] = test system: PPARg:RXRa (NR concentration 180 nM, RXRa partner concentration 90 nM)
Summary of the method: as §1

[8] = test system: PPARg:RXRa 270nM:90nM, anti-RXR (NR concentration 270 nM, RXRa partner concentration 90 nM)
Summary of the method: as §1

[9] = test system: PPARg:RXRa 30nM:10nM, anti-RXR (NR concentration 30 nM, RXRa partner concentration 10 nM)
Summary of the method: as §1

[10] = test system: PPARg:RXRa 90nM:30nM, anti-RXR (NR concentration 90 nM, RXRa partner concentration 30 nM)
Summary of the method: as §1

[11] = test system: PPARg:RXRa DBDmut IVT, anti-RXR (DBD mutation: RXRa K156A/R161A, NR concentration 270 nM, RXRa partner concentration 90 nM)
Summary of the method: as §1

[12] = test system: PPARg:RXRa IVT, anti-PPARg (NR concentration 270 nM, RXRa partner concentration 90 nM)
Summary of the method: as §1

[13] = test system: PPARg DBDmut:RXRa IVT, anti-PPARg (DBD mutation: PPARg1 K132A/R137A, NR concentration 270 nM, RXRa partner concentration 90 nM)
Summary of the method: as §1

[14] = test system: PPARg DBDmut IVT, anti-PPARg (DBD mutation: PPARg1 K132A/R137A, NR concentration 270 nM)
Summary of the method: as §1

[15] = test system: PPARg homodimer (NR concentration 180 nM)
Summary of the method: as §1

[16] = test system: PXR:RXRa (NR concentration 270 nM, RXRa partner concentration 90 nM)
Summary of the method: as §1

[17] = test system: PXR homodimer (NR concentration 270 nM)
Summary of the method: as §1

[18] = test system: RARa:RXR (NR concentration 270 nM, RXRa partner concentration 90 nM)
Summary of the method: as §1

[19] = test system: RARa homodimer (NR concentration 270 nM)
Summary of the method: as §1

[20] = test system: RARb:RXRa (NR concentration 270 nM, RXRa partner concentration 90 nM)
Summary of the method: as §1

Sequence	PBM binding z-score [1]	PBM binding z-score [2]	PBM binding z-score [3]	PBM binding z-score [4]	PBM binding z-score [5]	PBM binding z-score [6]	PBM binding z-score [7]	PBM binding z-score [8]	PBM binding z-score [9]	PBM binding z-score [10]	PBM binding z-score [11]	PBM binding z-score [12]	PBM binding z-score [13]	PBM binding z-score [14]	PBM binding z-score [15]	PBM binding z-score [16]	PBM binding z-score [17]	PBM binding z-score [18]	PBM binding z-score [19]	PBM binding z-score [20]
TCTGCTAGGTCAGTCGGTCAGCTAACGAGCTGCC	1.18	0.763	-0.313	0.432	0.0608	1.92	1.25	2.34	1.11	1.44	3.05	3.83	-0.327	-0.109	0.456	-0.00116	-1.21	0.436	-1.08	3.6
CGTCAAAGTTCAAGGTAACGTATCAGAAAGCAGC	5.57	5.5	2.87	3.2	1.15	4.61	4.11	5.03	1.86	3.65	1.16	2.03	0.808	-0.101	2.73	4.22	3.05	3.48	1.28	4.98
GATACAGCGTCAGCTAGAGGCCAGAGTATGGAAA	-1.06	-0.907	-0.84	-1.11	-1.5	-1.18	0.184	-0.842	-0.638	-1	-0.984	-0.61	-2.52	-1.12	-1.09	-0.922	-0.376	-0.685	-1.14	-0.322
TTACCAAGGTGAAGGCCGTTGATCCCTCTGTAGA	0.294	0.227	-0.606	0.138	-0.941	1.33	0.354	1.33	0.659	0.916	1.67	2.18	-0.266	0.1	0.061	0.0988	-0.493	0.33	-0.621	1.34
TCTATTAGCTGAAGGGCAACCGACGAGTCCGTTT	-0.0805	0.244	-0.393	0.444	-0.429	0.629	0.0411	1.66	2.6	2.2	1.6	0.162	0.664	0.466	-0.169	0.472	0.237	0.362	-0.62	1.29
CTACCAAGGTGAACAAGGTCGTTGACTACTATTC	1.83	1.79	0.0971	1.79	-0.0485	2.65	1.41	1.68	0.448	0.985	2.76	2.84	0.603	0.324	0.75	2.98	2.72	2.61	0.269	2.29
CGTCCAAGGTCAATGCTAGGTCAGTTAAAGCATT	6.86	5.46	3.07	4.57	0.641	5.2	3.88	4.44	1.26	3.34	3.07	3.94	0.0858	0.055	4.36	4.89	1.22	5.78	1.02	5.21
TCATATAGGTAACGGTGAAAGTCGAACGATATGA	0.511	0.386	-0.274	0.302	-0.326	1.52	1.63	2.54	3.34	2.78	4.89	4.04	1.45	1.23	-0.0318	0.0146	-0.0521	0.23	0.533	0.479
ACGATTAGTTGAGACGAGGGCAACCGATAGGTTG	0.116	-0.256	-0.3	-0.292	-0.463	0.252	0.533	-0.0475	-0.114	-0.534	-0.118	0.112	0.232	-0.573	0.155	1.11	0.466	0.874	0.365	0.555
AGAATGAGGTTATACTTAGATCAGGGAAGAAAGT	1.79	1.76	0.275	1.58	0.388	2.68	1.83	1.44	0.605	1.17	2.72	2.03	1.21	1	1.21	1.02	0.666	1.38	1.18	1.3
GCAGAAAGGTGAAACGCAGGTAACTCAGGGTGGC	1.58	1.62	-0.633	0.912	-1.18	3.5	1.57	2.32	-0.0918	1.39	3.02	2.42	-0.00989	-0.405	0.213	0.633	-0.804	1.9	-0.501	2.88
CAAACTAGGTCACCGAGGTCAAAGTCCGTGCGTA	7	6.22	5.91	5.75	1.25	6.56	10.2	8.39	6.43	8.33	8.69	9.03	4.5	2.89	5.36	6.93	12.2	7.45	1.57	5.18
TCAGACACGTGAAGGTAACTCAGGTACGCAGTCG	0.454	1.57	-0.182	0.638	-0.58	0.588	0.903	1.81	3.41	2.58	2.01	0.0169	-0.15	-0.175	0.0115	0.416	-0.294	0.632	-0.256	0.338
CCTAGCAGGCCAATCCGGGTCACTCAAGGCTTGA	2.13	1.84	-0.396	1.47	-0.923	2.78	0.787	1.02	-0.565	0.469	2.27	2.8	-1.26	-0.765	0.726	2.79	-0.246	2.23	-0.442	1.63
TCATGTAGATCAAAGGTTAAGAAAGCCGAAGCCT	1.74	2.28	0.326	2.06	-0.197	4.5	8.22	8.1	7.58	8.85	2.23	3.59	0.546	0.593	1.17	2.12	0.246	3.29	0.881	1.91
ATATGTAGGTGAGCTGGGGTCATTCAGACTAGGC	4.23	3.62	0.762	4.15	0.598	5.85	7.13	5.75	3.65	5.74	7.57	7.41	3.98	2.99	1.94	6.35	3.01	5.85	0.796	3.08
GTACCAAGGAGAATAGGTCGTTGATGAGTAGGCG	-0.287	-0.0565	-0.284	-0.316	-0.56	0.108	0.546	0.112	-0.237	-0.0411	-0.462	-0.173	-1.64	-0.217	0.315	0.103	-0.146	0.0615	0.574	0.136
GCTTGTAGATGAAGGTTAAGAAAGACTAAGCTAA	-0.515	0.357	-0.563	-0.0135	-0.789	0.816	0.15	0.943	-0.144	0.254	0.000874	0.405	0.135	-0.0594	-0.126	0.0589	-0.403	0.444	-0.213	0.535
CATACAGAGTCAGCTAGGCCAGAGTAGGGACGGC	-0.451	-0.383	-0.608	-0.891	-0.106	-0.478	0.472	-0.324	-0.369	-0.479	-0.267	0.0883	0.15	0.197	-0.174	-0.875	-0.632	-0.635	-0.132	0.148
GCTGCTAGGTCAACTGATGGTCAGCTATAGCTCG	4.54	3.25	0.314	2.01	0.25	3.81	2.88	3.13	0.633	2.16	5.21	4.3	-0.479	-0.34	1.51	1.3	-0.342	2.91	0.342	4.31
ACTAGTTGGTCAGCTGAGGTCACAAACAATTCGG	2.51	2.67	2.22	3.43	0.432	3.72	1.41	2.05	0.167	1.14	1.09	2.67	-0.0448	0.681	2.75	5.42	1.38	4.65	1.05	3.53
CAAACTTGGTCAAAGGTCAAAGTCGAGCCAACCA	6.18	6.18	4.48	5.67	2.36	6.84	11.5	10	10.4	11.2	3.33	6.48	1.57	0.873	4.08	6.01	1.58	7.69	1.5	5.11
ACTAGCAGGCCAAGGTTCACTCAAGATTAGTCCG	0.739	1.16	0.631	1.04	-0.0506	2.89	5.16	6.08	5.04	6.29	1.19	2.08	-0.0687	-0.0109	0.515	1.36	0.191	1.35	0.0605	1.62
CCTACTGGGCCATTCAGAGGTCATTGAACATATG	2.73	4.42	6.32	4.04	0.612	4.06	2.51	3.47	1.18	2.51	4.56	4.39	0.0817	-0.464	3.64	5.2	3.45	5.13	1.15	3.23
CAAACTAGGACAAGAGGTCAAAGTCCGCTTCCCG	4.96	5.72	5.89	4.83	1.83	5.48	5.75	6.56	4.76	6.29	5.17	5.25	1.06	0.504	3.1	5.45	2.97	5.92	0.963	4
CCTAGGTGGTCAAGGTCACACACGCTATAGGTAC	4.58	3.67	1.51	3.57	0.536	4.35	3.72	3.83	1.19	2.85	1.34	3.54	0.368	0.561	4.82	4.24	1.58	4.44	1.3	4.22
ATCTCTAGGTAAAAGGTCAGTGAATCCCGAGGAT	3.03	3.55	1.43	3.07	1.09	6.09	9.92	8.92	8.03	9.78	3.67	5.64	1.49	2.13	2.81	3.49	0.63	4.68	1.9	4.56
GCTCGGAGGACAGGGTCAGAGCTTTGTCCGTAGA	1.13	0.858	-0.746	0.906	-1.08	2.62	-0.204	0.469	-0.854	0.00374	-0.294	0.104	-1.35	-1.12	-0.0128	1.22	-0.77	2.28	-1.04	2.55
